Test results published in PubChem BioAssay (NCI).
Compounds without any hit were thinned out: in the full panel of roughly 83,000, 20% have a hit.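 Treatment: one concentration, 48 hours, 96-well format. Scoring: percent growth, with anything below 10 considered active.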 A number with no mark means an inactive call. Calls of active or inactive are those of the source.

These compounds were tested on HL-60(TB) leukemia (assay: NCI-60 one-dose screen, 48 h (100 = growth as untreated, 0 = no growth, -100 = all killed)). Settings: 10 µM unless noted.

SMILES	growth
CC/C=C\C[C@H](O)C/C=C1/C(=O)C=C[C@@H]1C/C=C\CCCC(=O)OC	-12.3% (active)
CC(=O)NNC(=S)/N=C\C(C(=O)c1ccccc1)=C(/O)c1ccccc1	103%
CCCCCC#CC1OC23CCCCC2C(C#N)(C(=N)O3)C1(C#N)C#N (centres undefined)	81%
C=C(C)[C@@H]1CC[C@]2(C(=O)O)CC[C@]3(C)[C@H](CC[C@@H]4[C@@]5(C)C[C@@H](CC#Cc6ccc(C(F)(F)F)cc6)[C@H](O)C(C)(C)[C@@H]5CC[C@]43C)[C@@H]12	7.01% (active)
CCCCCCCC/C=C\CCCCCCCCOc1ccccc1CC(=O)NCC[N+]1(C)CCCCC1	-19.6% (active)
COc1ccc(-c2ccc(-c3ccc(-c4ccc(C(=N)N)cc4)s3)s2)cc1OC	99.1%
CC1(C)CC(=O)C2=C(C1)Nc1cc3c(cc1C2c1ccc(F)cc1)OCO3 (centres undefined)	90.2%
COc1ccc2c(c1)nc(N)c1c3cc(C)c(C)cc3cn21	79.6%
C=C(C)[C@@H]1CC[C@]2(C(=O)OCCOCCOCC[P+](c3ccccc3)(c3ccccc3)c3ccccc3)CC[C@]3(C)[C@H](CC[C@@H]4[C@@]5(C)CC[C@H](OC(=O)C(Cl)Cl)C(C)(C)[C@@H]5CC[C@]43C)[C@@H]12	-47.8% (active)
